TNF death inh: blocks TNF-alpha induced death of Jurkat FADD-/- cells. Jurkat FADD-/- TNF necroptosis rescue, ATP luminescence, 24 h; 0 = TNF only, 100 = no-TNF cells. activation (protection from cell death), % at 10 µM. actives 0.068% (n = 220,000);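 active means activation, meaning protection from cell death, of at least 50% relative to plate controls; inactive means activation below 50%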;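 further: necroptosis triggered by 40 ng/mL TNF-alpha added together with compound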
L929 necroptosis: L929 zVAD cell death inhibition; viability rescue, % at 10 µM; AID 1377; L929 zVAD necroptosis rescue, ATP luminescence, 24 h; with zVAD 60 µM; actives 0.38% (n = 220,000);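 active means activation, scaled between plate controls, above about 75%, limit read from the data; inactive means activation under that limit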;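 further: 0% = zVAD with DMSO and 100% = DMSO alone without zVAD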
Hsp70 activator: transcriptional activators of Hsp70; AID 1203; actives 0.04% (n = 200,000); activation, % at 10 µM; HeLa Hsp70 promoter luciferase reporter, luminescence; scaled: vehicle 0, proteasome-inhibitor control 100%;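 active means activation above the mean across all tested compounds plus 3 SD, cutoff set per campaign, cut at about 5.5% in these data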;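 further: 100% = MG132 at 30 µM as the positive control and 0% = DMSO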
HSF1 activator: increases HSF-1 driven luciferase reporter signal; NIH3T3-HGL HSF-1 luciferase reporter, MG132, 8 h; 100% = twice DMSO control signal; activation, % at 9 µM; actives 1.7% (n = 300,000); AID 504408;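 active means mean replicate activation of at least 50% with a set share of replicates each reaching 50%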;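 further: 0% = median of the neutral control wells and 100% = twice that signal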
* marks the source's active call; other numbers are inactive results; / = no result shown. A selection: hits, their analogues and other compounds. The true share with any hit is near 1.9%.

SMILES	TNF death inh	L929 necroptosis	Hsp70 activator	HSF1 activator
CCN(CC(=O)Nc1ccc(NC(C)=O)cc1)Cc1c(O)ccc2cc(Br)ccc12	/	/	/	127*
COc1ccc(S(=O)(=O)N/N=c2\oc3c(OC)cccc3cc2S(=O)(=O)c2ccc(C)cc2)cc1OC	-3	-1	0	86*
CCn1c2ccccc2n2c(=O)c(=O)n(CC(=O)Nc3ccc(C(C)C)cc3)nc12	4	0	0	-60
COc1ccc(OC)c(/C=C/C(=O)N2C(=O)c3cccc(N)c3C2=O)c1	1	0	0	86*
CN(C)CCn1nnc2c(=O)oc3ccccc3c21	1	7	0	10
O=[N+]([O-])c1ccc(Nc2ccccc2F)nc1	73*	50	0	24
O=C1CSC(=S)N1/N=C/c1cccc(C(F)(F)F)c1	/	/	/	68*
CC(=O)c1c(C)[nH]c(C(=O)OCc2c(F)cccc2Cl)c1C	-1	1	0	-24
Cc1[nH]c2ccccc2c1/C=C/c1nc2ccccc2c(=O)[nH]1	-2	8	/	80*
COc1cc(/C=C/C(=O)N2C(=O)c3cccc(N)c3C2=O)cc(OC)c1OC	20	-1	0	130*
Cc1ccccc1Cn1cc(C)c(=O)[nH]c1=O	0	2	0	-4
CN(C)c1ccc(/C=N/N2CCN(c3ccccn3)CC2)cc1	1	0	/	49
O=C(Nc1ccc(Cl)c(Cl)c1)c1ccc2c(c1)OCO2	/	/	/	88*
CCN1CCN(CCC(=O)Nc2cc(OC)cc(OC)c2)CC1	/	/	/	-12
Cn1nnnc1SCCNC/C=C/c1ccccc1	-2	0	-1	77*
Cc1ccc(NN2C(=O)C=C(c3ccccc3)C2=O)cc1	-3	-1	0	207*
CCN(CC)C(=O)COc1ccc(C=O)cc1OC	1	-1	0	75*
O=C(CCn1c(=O)oc2ccccc21)N1CCCCCC1	10	0	0	31
O=C(Nc1nnc(SCc2ccc(F)cc2)s1)c1ccccn1	-5	7	0	223*
Cc1nnc(N/N=C/c2ccc(-c3ccccc3F)o2)n1N	-1	2	0	37
COC(=O)c1ccc(CSc2nc3ccccc3c(=O)n2CC(C)C)o1	-1	0	0	71*
COc1ccc(C)cc1S(=O)(=O)Nc1cc(Cl)ccc1Cl	-1	0	0	7
NS(=O)(=O)c1ccc(NC(=O)c2cc(Cl)sc2Cl)cc1	/	/	/	6
Cc1cccc2nc(COc3ccc(Cl)c4cccnc34)cn12	-1	3	0	35
CCC(=O)OCOc1ccc(/C=C2/CCC(CN(C)C)C2=O)cc1 (centres undefined)	/	/	/	-24
SMILES	TNF death inh	L929 necroptosis	Hsp70 activator	HSF1 activator
Cc1cccc(C)c1OCc1cc(C(=O)N2CCN(c3ccc(F)cc3)CC2)no1	/	/	/	70*
COc1cccc(/C=C/C(=O)NCc2ccc(S(N)(=O)=O)cc2)c1	1	1	/	1
COCCN(Cc1cn[nH]c1-c1ccc2cc(OC)ccc2c1)C(C)C	/	/	/	56*
CC(=O)c1cccc(NC(=O)CCC(=O)Oc2ccc(C)cc2)c1	/	/	/	9
Cn1cccc1C(=O)C(=O)Nc1ccc(F)c(F)c1	1	2	0	63*
Oc1ccccc1Cc1c(O)ccc2ccccc12	/	/	/	101*
COc1ccc2c(c1)-c1c(sn(-c3ccccc3)c1=S)C(C)(C)N2	5	7	0	55*
O=C(Oc1ccccc1/C=C\C(=O)c1cc2ccccc2o1)c1cccc(F)c1	-7	6	0	235*
COc1ccc(N(CC(=O)NC2CCCCCC2)S(=O)(=O)c2ccccc2)cc1Cl	/	/	/	19
COCCCNC(=O)c1ccc2c3c(onc13)-c1ccccc1C2=O	-30	-3	/	139*
O=C(CSC1=NCCN1)Nc1cccc(C(F)(F)F)c1	-6	66	0	67*
O=C(CSc1nnnn1-c1ccccc1)N1N=CCC1c1ccccc1 (centres undefined)	97*	14	0	25
C/C=C/c1c(F)c(F)c(Oc2ccc(C(=O)O)cc2)c(F)c1F	1	-1	0	125*
O=C(N/N=C/c1ccco1)c1cccc(S(=O)(=O)Nc2ccccc2Cl)c1	2	0	0	-8
N#CC1=C(N)Oc2n[nH]c(-c3ccncc3)c2C1c1ccsc1 (centres undefined)	0	0	0	-1
NCCc1nnc(SCc2ccc(F)cc2)o1	-2	0	0	64*
CCOc1ccc(NC(=O)c2cn(-c3ccc(OCC)cc3)c(=O)c3cc(OC)c(OC)cc23)cc1	0	0	0	-18
O=c1oc2ccccc2cc1-c1nc(-c2ccccc2)no1	-2	0	0	63*
O=C(CCCCCN1C(=O)c2ccccc2C1=O)Nc1ccc(C(=O)O)cc1	/	/	/	63*
COc1cccc(N2C(=O)CC(NNc3nc4ccccc4s3)C2=O)c1 (centres undefined)	1	1	/	69*
CCc1c(C(=O)OCc2ccccc2)[nH]c(C)c1C	0	68	/	35
O=C(CSc1nc2[nH]ncc2c(=O)[nH]1)Nc1ccc(Cl)cc1	/	/	/	-3
O=C(N/N=C/c1ccc(OC(F)F)cc1)c1ccc(CSc2nc3ccccc3[nH]2)cc1	-2	6	0	8
COc1ccccc1OCc1nc2ccccc2[nH]1	-1	1	0	58*
CCN(CC)CCN(C(=O)C1=COCCO1)c1nc2ccc(C)cc2s1	/	/	/	53*
SMILES	TNF death inh	L929 necroptosis	Hsp70 activator	HSF1 activator
Cc1cccc(OCc2ccc(C(=O)N3CCOCC3)o2)c1	/	/	/	17
COc1ccc(-c2nc3ccc(C)cn3c2NCc2ccc3c(c2)OCO3)cc1	1	1	0	60*
COc1ccc(-n2cc(CNCCCn3ccnc3)c(-c3cccc(F)c3)n2)cc1	6	5	0	9
CC(C)c1ccc(CNc2ccc([N+](=O)[O-])cn2)cc1	5	50	0	71*
O=C(c1cccc([N+](=O)[O-])c1)N1CCN(c2ccc(Cl)cc2)CC1	1	0	0	-5
CC(=O)C1=C(O)C(=O)N(c2nccs2)C1c1ccccc1 (centres undefined)	0	1	0	60*
Cc1c(C(=O)Nc2cccc([N+](=O)[O-])c2)sc2ncn(CC(=O)N3CCOCC3)c(=O)c12	/	/	/	8
O=C(Cn1ncc(Cl)c(Cl)c1=O)N1CCN(Cc2ccccc2)CC1	-27	-3	1	55*
O=C(CCc1nc2ccccc2s1)OCC(=O)c1ccc[nH]1	1	18	0	11
C=CCSc1n[nH]c(-c2ccc(OCCCC)cc2)n1	3	1	0	66*

Screens (PubChem BioAssay)
